Several values for one entry are separate records, joined by “and”; a condition that tells them apart may be missing. Identical values can stand only once. Screen size: about 5,500 compounds; about 2,000 (36%) were called active. Another 18% or so got no clear call; they are omitted. Rule as the data show it: active = normalized growth mostly below about 0.91 (no sharp cut-off); inconclusive = no clear call, values can overlap the other calls; inactive = mostly above about 0.92. Some of the results follow.
Experiment: chemical genetic growth profiling, strain panel (AID 1159580);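 also: tested at 20 µM; growth read once vehicle control cultures reached saturation at 30 °C; 1 = growth at the plate median or of vehicle wells; lower values mean less growth of the strain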
Conditions: S. cerevisiae deletion strains, growth OD

Measured: normalized growth

NC(N)=NC(N)=Nc1ccccc1
inactive: locus YAL013W, strain DEP1, stronger effect = lower value 1.01 and 0.984 | locus YAL021C, strain ccr4, stronger effect = lower value 1 | locus YAL026C, strain drs2, stronger effect = lower value 0.998 | locus YAL030W, strain snc1, stronger effect = lower value 1.01 | locus YAL040C, strain CLN3, stronger effect = lower value 1.08 | locus YBL061C, strain skt5, stronger effect = lower value 1 | locus YBR009C, strain hhf1, stronger effect = lower value 0.979 | locus YBR021W, strain FUR4, stronger effect = lower value 1.02 | locus YBR023C, strain chs3, stronger effect = lower value 1 | locus YBR171W, strain sec66, stronger effect = lower value 1 | locus YBR229C, strain ROT2, stronger effect = lower value 1.01 | locus YBR231C, strain swc5, stronger effect = lower value 0.987 | locus YBR279W, strain paf1, stronger effect = lower value 1 | locus YCL011C, strain gbp2, stronger effect = lower value 1 | locus YCL016C, strain dcc1, stronger effect = lower value 1 | locus YCL029C, strain bik1, stronger effect = lower value 0.995 | locus YCL061C, strain MRC1 (second series), stronger effect = lower value 1 | locus YCL061C, strain MRC1, stronger effect = lower value 0.993 | locus YCL069W, strain vba3, stronger effect = lower value 1 | locus YCR088W, strain abp1, stronger effect = lower value 1.01 | locus YDL005C, strain med2, stronger effect = lower value 0.998 | locus YDL035C, strain GPR1, stronger effect = lower value 1.01 | locus YDL040C, strain nat1, stronger effect = lower value 0.991 | locus YDL074C, strain BRE1, stronger effect = lower value 1.02 | locus YDL101C, strain DUN1, stronger effect = lower value 1.02 | locus YDL134C, strain PPH21, stronger effect = lower value 1.01 | locus YDL185W, strain tfp1, stronger effect = lower value 0.996 | locus YDL192W, strain arf1, stronger effect = lower value 0.998 | locus YDR001C, strain nth1, stronger effect = lower value 0.998 | locus YDR069C, strain doa4, stronger effect = lower value 0.995 | locus YDR101C, strain arx1, stronger effect = lower value 1.02 | locus YDR137W, strain rgp1, stronger effect = lower value 0.981 | locus YDR150W, strain NUM1, stronger effect = lower value 0.998 | locus YDR159W, strain sac3, stronger effect = lower value 0.961 | locus YDR162C, strain NBP2, stronger effect = lower value 1.01 | locus YDR195W, strain ref2 0.948 | locus YDR297W, strain sur2, stronger effect = lower value 0.999 | locus YDR318W, strain mcm21, stronger effect = lower value 0.992 | locus YDR334W, strain swr1, stronger effect = lower value 1 | locus YDR335W, strain msn5, stronger effect = lower value 1 | locus YDR363W, strain ESC2, stronger effect = lower value 1.02 | locus YDR388W, stronger effect = lower value 1 | locus YDR392W, strain spt3, stronger effect = lower value 0.903 | locus YDR502C, strain sam2, stronger effect = lower value 0.993 | locus YEL003W, strain gim4, stronger effect = lower value 0.998 | locus YEL037C, strain rad23, stronger effect = lower value 1.01 | locus YEL061C, strain CIN8 (second series), stronger effect = lower value 0.996 | locus YEL061C, strain CIN8, stronger effect = lower value 1.01 | locus YER002W, strain NOP16, stronger effect = lower value 1.03 | locus YER015W, strain faa2, stronger effect = lower value 0.998 | locus YER016W, strain bim1, stronger effect = lower value 0.999 | locus YER110C, stronger effect = lower value 0.986 | locus YER111C, strain swi4, stronger effect = lower value 0.996 | locus YER155C, strain BEM2 (second series), stronger effect = lower value 0.964 | locus YER155C, strain BEM2, stronger effect = lower value 1 | locus YER167W, strain BCK2, stronger effect = lower value 1.01 | locus YFR010W, strain ubp6, stronger effect = lower value 1.01 | locus YGL078C, strain dbp3, stronger effect = lower value 0.997 | locus YGL086W, strain mad1, stronger effect = lower value 0.997 | locus YGL167C, strain pmr1, stronger effect = lower value 0.993 | locus YGL173C, strain kem1, stronger effect = lower value 0.991 | locus YGL227W, strain vid30, stronger effect = lower value 0.997 | locus YGL240W, strain doc1, stronger effect = lower value 0.964 | locus YGL248W, strain PDE1, stronger effect = lower value 1.02 | locus YGL253W, strain hxk2, stronger effect = lower value 1.01 | locus YGR078C, strain PAC10, stronger effect = lower value 1.01 | locus YGR135W, strain pre9, stronger effect = lower value 0.995 | locus YGR229C, strain SMI1, stronger effect = lower value 0.985 | locus YGR252W, strain gcn5, stronger effect = lower value 0.993 | locus YHR013C, strain ard1, stronger effect = lower value 0.952 | locus YHR027C, strain rpn1, stronger effect = lower value 1 | locus YHR030C, strain SLT2, stronger effect = lower value 1.01 and 1 | locus YHR079C, strain IRE1 (second series), stronger effect = lower value 0.988 | locus YHR079C, strain IRE1, stronger effect = lower value 1 | locus YHR094C, strain hxt1, stronger effect = lower value 0.987 | locus YHR129C, strain ARP1, stronger effect = lower value 1.01 | locus YHR142W, strain chs7, stronger effect = lower value 1.03 | locus YHR200W, strain rpn10, stronger effect = lower value 0.997 | locus YIL066C, strain RNR3, stronger effect = lower value 1.02 | locus YIL073C, strain SPO22, stronger effect = lower value 0.989 | locus YIL125W, strain kgd1, stronger effect = lower value 0.988 | locus YIR030C, strain dcg1, stronger effect = lower value 0.996 | locus YJL092W, strain hpr5, stronger effect = lower value 1 | locus YJL095W, strain BCK1 (second series), stronger effect = lower value 1.01 | locus YJL095W, strain BCK1, stronger effect = lower value 1.03 and 0.993 | locus YJL115W, strain asf1, stronger effect = lower value 1 | locus YJL129C, strain trk1, stronger effect = lower value 1.02 | locus YJL134W, strain LCB3, stronger effect = lower value 1.01 | locus YJL154C, strain vps35, stronger effect = lower value 1.01 | locus YJL164C, strain tpk1, stronger effect = lower value 1 | locus YJL166W, strain qcr8, stronger effect = lower value 0.992 | locus YJL168C, strain set2, stronger effect = lower value 0.994 | locus YJL187C, strain SWE1 (second series), stronger effect = lower value 1.02 | locus YJL187C, strain SWE1, stronger effect = lower value 1 | locus YJR043C, strain POL32, stronger effect = lower value 1.01
